Assay outcomes (PubChem)
KLF5 inhibitor – inhibitors of KLF5 expression. inhibition, % at 5 µM. DLD-1 KLF5 promoter-luciferase reporter, luminescence. 0.23% of 290,000 active. AID 1700;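 active means inhibition above a per-plate limit of that plate's mean compound inhibition plus 3 SD, cut at about 60% in these data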;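 further: 0% = DMSO wells and 100% = LY294002 at 200 µM; higher means less KLF5 promoter-driven luciferase light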
TMEM16A act – activators or potentiators of mouse TMEM16A chloride channel; HEK293 TMEM16A/YFP-H148Q/I152L, iodide quench fluorescence; stronger effect = lower value; B-score at 10 µM; 0.3% of 340,000 active; AID 623877;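 active means fluorescence-ratio B-score plate-corrected deviation score at least 3 library SD below zero, with starting fluorescence score within 5 deviations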;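 further: channel opened by trigger with iodide after compound preincubation; score built on the fluorescence ratio of max minus min over baseline; more negative score means more quench and so TMEM16A activation or potentiation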
Target sequence (Q8BHY3 whole entry, looked up): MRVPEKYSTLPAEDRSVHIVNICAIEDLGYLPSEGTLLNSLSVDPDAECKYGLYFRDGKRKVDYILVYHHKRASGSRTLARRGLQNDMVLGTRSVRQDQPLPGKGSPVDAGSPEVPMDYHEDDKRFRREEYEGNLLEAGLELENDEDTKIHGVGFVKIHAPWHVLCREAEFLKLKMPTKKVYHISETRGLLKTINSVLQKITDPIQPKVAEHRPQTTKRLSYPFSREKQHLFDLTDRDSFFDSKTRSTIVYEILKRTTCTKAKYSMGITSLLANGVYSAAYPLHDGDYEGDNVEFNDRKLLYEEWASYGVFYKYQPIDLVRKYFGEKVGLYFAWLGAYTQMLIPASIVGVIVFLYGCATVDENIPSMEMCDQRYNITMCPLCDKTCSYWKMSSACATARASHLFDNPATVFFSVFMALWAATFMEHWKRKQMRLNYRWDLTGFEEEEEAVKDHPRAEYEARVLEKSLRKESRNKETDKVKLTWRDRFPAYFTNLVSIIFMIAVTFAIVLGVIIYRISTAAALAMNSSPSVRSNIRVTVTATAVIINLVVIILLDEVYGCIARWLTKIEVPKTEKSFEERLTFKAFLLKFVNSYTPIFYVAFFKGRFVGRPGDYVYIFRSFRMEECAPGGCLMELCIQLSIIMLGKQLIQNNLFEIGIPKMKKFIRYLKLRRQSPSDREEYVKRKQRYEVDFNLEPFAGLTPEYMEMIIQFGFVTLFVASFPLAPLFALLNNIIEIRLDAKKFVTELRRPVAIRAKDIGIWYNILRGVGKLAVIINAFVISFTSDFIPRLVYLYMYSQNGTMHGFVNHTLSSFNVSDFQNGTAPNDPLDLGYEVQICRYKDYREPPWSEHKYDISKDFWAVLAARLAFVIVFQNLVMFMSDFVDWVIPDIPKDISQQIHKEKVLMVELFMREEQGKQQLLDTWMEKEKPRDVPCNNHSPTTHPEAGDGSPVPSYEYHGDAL
aSyn UTR inh – MLPCN primary screen, SNCA 5' untranslated region; alpha-synuclein 5'UTR reporter, inhibitor activity; inhibition, % (tested at 7.5 µM); 0.82% of 300,000 active; AID 1813; in the data active means inhibition above about 60%;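 further: H4 neuroglioblastoma cells stably carrying SNCA 5'UTR luciferase fusion; 0% = DMSO wells and 100% = positive control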
ANO1 block – blocks the mouse calcium-activated chloride channel TMEM16A; Q8BHY3; HEK293 TMEM16A/YFP iodide influx fluorescence, ionomycin; normalized B-score (activity score, 25-100; higher = stronger inhibition) at 10 µM; 1.2% of 310,000 active; AID 588511;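 active means ratio plate-corrected score three or more library SD toward inhibition, starting fluorescence score within five deviations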;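 further: score derived from kinetic fluorescence span divided by baseline fluorescence per well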
Jurkat NFkB inh – inhibitors of the PMA/ionomycin-induced NF-kB reporter in Jurkat cells. PMA/ionomycin-induced NF-kB luciferase reporter, luminescence. inhibition, % at 4 µM. 0.53% of 330,000 active; in the data active means inhibition above about 50%
697 NFkB inh – inhibitors of the PMA/ionomycin-induced NF-kB reporter in 697 B cells | inhibition, % at 4 µM | 0.33% of 330,000 active | 697 B-cell NF-kB luciferase reporter, 16 h; in the data active means inhibition above about 35%
Starred values were filed as active, the others as inactive; i = inactive; x = no result shown. Only some compounds are listed: those with a hit (about 2.5% of all), similar ones and a draw of the others.

SMILES	KLF5 inhibitor	TMEM16A act	aSyn UTR inh	ANO1 block	Jurkat NFkB inh	697 NFkB inh
Cc1nccc(-c2cccc(N/N=C(\C#N)C(=O)c3ccccc3)c2)n1	-12	i	11	100*	-2	2
O=C(/C=C/Nc1ccc(F)cc1)c1cccs1	-24	i	-115	i	-127	-180
O=C(COC(=O)C1CCCN1C(=O)c1cccs1)c1ccccc1 (stereo unspecified)	12	-14*	14	i	-3	14
N#CC1=C(N)NC(SCc2ccc(F)cc2)=C(C#N)C12CCCCC2	-20	i	-83	100*	44	-14
COc1ccc(/C=N/N(C(C)=O)c2nc(-c3ccc(C)cc3)cs2)cc1	-11	-7.2*	-2	i	6	-11
O=c1c2ccccc2nc(N/N=C/c2c(O)ccc3ccccc23)n1O	-40	i	82*	i	1	-190
Cc1nn(-c2ccccc2)nc1CNC(=O)c1ncoc1-c1ccccc1	-17	-5.6*	x	i	12	0
COc1ccc(S(=O)(=O)NCC(=O)N(CC(=O)NCc2ccccc2)Cc2ccco2)cc1	-2	i	3	i	-2	11
COc1ccc(OC)c(/C=C2\SC(=S)N(NS(=O)(=O)c3ccc(C)cc3)C2=O)c1	-1	i	15	i	10	10
CC1(c2ccc(OC(F)F)cc2)NC(=O)N(CC(=O)Nc2ccccc2)C1=O (stereo unspecified)	-1	-10*	-30	i	-7	-15
NNC(=O)c1cc2c(N3CCC(Cc4ccccc4)CC3)ncnc2s1	-15	i	-16	100*	16	-16
CCOC(=O)c1cnc(-n2nc(C)cc2C)nc1NNc1nc(-c2ccccc2)cc(-c2ccccc2)n1	2	i	82*	i	21	4
CC1=NOC(=O)/C1=C/c1ccc(N(C)C)cc1	-7	x	-7	i	-3	13
COc1ccc(N=C2SC(CC(=O)Nc3ccccc3)C(=O)N2CCc2ccccn2)cc1 (stereo unspecified)	-24	i	16	i	-7	-8
Cc1cc(C)n(-c2nc(Nc3ccccc3C)nc(-n3nc(C)cc3C)n2)n1	-3	x	12	i	-5	16
Cc1nnsc1C(=O)N/N=C/c1ccc2ccccc2c1O	-12	i	120*	i	43	-18
CSc1ccc(CN(C)C(=O)c2cccc(S(=O)(=O)NCc3ccccc3)c2)cc1	-52	i	10	100*	-7	-30
CCOC(=O)c1c(C)[nH]c(C(=O)Nc2ccc(NC(C)=O)cc2)c1C	-13	i	89*	i	1	23
CCOc1ccccc1N1CCN(CC(=O)NCCc2ccc(S(N)(=O)=O)cc2)CC1	-15	-5.5*	7	i	-21	12
CCOc1ccc(NC(=O)c2ccccc2NC(=O)c2cccnc2)cc1	-30	i	-5	i	4	25
Cc1nnc2c(-c3ccccc3)nc3ccccc3n12	-17	-16*	25	i	-11	-4
Cc1ccc2nc(-c3ccc(N)cc3)sc2c1	32	i	90*	i	-85	-213
O=C(c1ccccc1)c1ccc2nc(-c3ccc(NC(=O)c4ccccc4Br)cc3)[nH]c2c1	-31	i	75*	i	-6	0
COc1ccc(N2CCN(C3CCCCC3NS(=O)(=O)c3ccc(Cl)cc3)CC2)cc1 (stereo unspecified)	-8	i	22	i	4	-1
O=c1c2ccccc2nnn1CSc1nc2ccccc2[nH]1	-91	-7.6*	-173	i	-53	-108
SMILES	KLF5 inhibitor	TMEM16A act	aSyn UTR inh	ANO1 block	Jurkat NFkB inh	697 NFkB inh
O=C(O)c1ccc(-c2ccccc2)[nH]1	-6	x	-17	i	-13	11
CSc1nnc(N2C(=O)C(O)=C(C(=O)c3ccco3)C2c2ccc(F)cc2)s1 (stereo unspecified)	-74	-6.6*	-41	i	x	x
CCc1ccccc1OCc1nnc(N)s1	-16	i	-1	25*	-9	-6
COc1ccccc1CCC(=O)N(C)CC(=O)Nc1ccc(F)cc1	-24	i	-24	i	4	15
Cc1cs/c(=N/C(=S)Nc2ccccc2)n1C	-103	i	-115	i	-130	-128
N#C/C(=N\Nc1cccc([N+](=O)[O-])c1)C(=O)c1ccc(Br)cc1	-10	i	49	25*	5	-11
CCCC(=O)Nc1c(-c2cccc(OC)c2)c(=O)c2ccccc2n1C	-7	i	0	i	-2	-9
CC(NC(=O)CCNC(=O)c1ccco1)c1ccccc1 (stereo unspecified)	x	i	-2	i	11	23
CCCCc1ccc(NC(=S)NCc2cccc(OC)c2)cc1	-3	i	2	100*	-3	-5
CC(CCC(C)C(C)(C)C)[C@@H]1CC[C@H]2C3C[C@H](OS(O)(=S)=S)[C@H]4C[C@H](OS(O)(=S)=S)[C@@H](OS(O)(=S)=S)C[C@]4(C)[C@H]3CC[C@]12C (stereo partly specified) (tested in a mixture with another compound)	x	-11*	x	x	-6	13
c1coc(CN(Cc2ccco2)c2ncnc3c2oc2ccccc23)c1	0	i	21	100*	19	-34
COc1ccccc1NC(=O)CSc1nnnn1-c1ccc2c(c1)OCO2	-21	-7.5*	-18	i	-15	10
Cc1ccc(C(=O)NCC(c2ccc(F)cc2)N2CCOCC2)cc1S(=O)(=O)N1CCOCC1 (stereo unspecified)	x	i	x	x	x	x
CS(=O)(=O)N(CC(=O)N1CCOCC1)c1cccc(F)c1	-26	i	15	i	-21	10
Cc1ccc(O)c(C(=O)c2cnc3c(c2)c(-c2ccc(F)cc2)c(C#N)c(=O)n3C)c1	-8	i	-8	i	10	3
COc1ccccc1N(CC(=O)NCCSCc1ccco1)S(=O)(=O)c1ccccc1	1	i	13	i	12	11
Cc1ccc(NC(=O)CSCC(=O)NNC(=O)c2ccoc2C)cc1	x	i	5	i	7	11
COc1ccc(C(=O)/C=C/C(=O)N(CC(=O)NC2CCCCC2)CC2CCCO2)c(O)c1 (stereo unspecified)	-2	-6*	73*	100*	13	-1
CN(Cc1ccc(F)cc1)C(=O)c1cccc(S(=O)(=O)N2CCN(Cc3ccccc3)CC2)c1	x	i	-13	i	-10	-20
